Test results reported in PubChem BioAssay (NCATS).
Records with an inconclusive call do not appear. A call without a number means that no potency is given here. Unmarked numbers belong to inactive results. Activity calls are given as the source filed them. Calls come from the whole dose curve; as a rule, active = well fitted inhibition curve with a large enough effect; inconclusive = small, poorly fitted or top-dose-only effect; inactive = flat fitted curve, though single readings scatter.

How the values were obtained:
Assay in all cases: qHTS profiling for inhibitors of Plasmodium falciparum proliferation (AID 504749); note: nearly all actives have a fitted effect of over 60% in size
Conditions in all cases: P. falciparum in erythrocytes, SYBR Green DNA, 72 h; series mostly up to 28.7 µM
[1] = system: AA1029
Outline: (§1)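 Parasite proliferation within erythrocytes, 72 h exposure. Endpoint: SYBR Green I fluorescence after overnight lysis at room temperature. Controls: 0.29 uM artemisinin, DMSO.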

[2] = system: AS120
Outline: as §1

[3] = system: ATS189
Outline: as §1

[4] = system: ATS95
Outline: as §1

[5] = system: C2A
Outline: as §1

[6] = system: CP185
Outline: as §1

[7] = system: CP191
Outline: as §1

[8] = system: CP192
Outline: as §1

[9] = system: CP194
Outline: as §1

[10] = system: CP201
Outline: as §1
Potency is the fitted concentration of half-maximal effect.

Structure (SMILES) | Potency [1] | Potency [2] | Potency [3] | Potency [4] | Potency [5] | Potency [6] | Potency [7] | Potency [8] | Potency [9] | Potency [10] | activity, negative = inhibition [1] | activity, negative = inhibition [2] | activity, negative = inhibition [3] | activity, negative = inhibition [4] | activity, negative = inhibition [5] | activity, negative = inhibition [6] | activity, negative = inhibition [7] | activity, negative = inhibition [8] | activity, negative = inhibition [9] | activity, negative = inhibition [10]
Nc1nc(N)nc(NC2CC2)n1 | inactive | inactive | inactive | inactive | inactive | inactive | inactive | inactive | inactive | inactive |  |  |  |  |  |  |  |  |  | 
CN1CCC(O)(c2ccc(F)cc2)C(C(=O)c2ccc(F)cc2)C1 (stereo not given) | inactive | inactive | inactive | inactive | inactive | inactive | inactive | inactive | inactive | inactive |  |  |  |  |  |  |  |  |  | 
C[C@]12CC[C@@H]3c4ccc(OC(=O)N(CCCl)CCCl)cc4CC[C@H]3[C@@H]1CC[C@@H]2O | inactive | inactive | inactive | inactive | inactive | inactive | inactive | inactive | inactive | inactive |  |  |  |  |  |  |  |  |  | 
COP(=S)(OC)Oc1ccc(SC)c(C)c1 | inactive | inactive | inactive | inactive | inactive | inactive | inactive | inactive | inactive | inactive |  |  |  |  |  |  |  |  |  | 
CCCCCCC(=O)CCCCCC/C=C/C[C@@H](O)[C@H](O)[C@@](N)(CO)C(=O)O | inactive | inactive | inactive | inactive | inactive | inactive | inactive | inactive | inactive | inactive |  |  |  |  |  |  |  |  |  | 
C=C(C)[C@H]1CN[C@H](C(=O)O)[C@H]1CC(=O)O | inactive | inactive | inactive | inactive | inactive | inactive | inactive | inactive | inactive | inactive |  |  |  |  |  |  |  |  |  | 
CCCCCCCCCC(=O)O[C@H]1CC[C@H]2[C@@H]3CCC4=CC(=O)CC[C@@H]4[C@H]3CC[C@]12C | inactive | inactive | inactive | inactive | inactive | inactive | inactive | inactive | inactive | inactive |  |  |  |  |  |  |  |  |  | 
CN1C(=O)C(O)N=C(c2ccccc2)c2cc(Cl)ccc21 (stereo not given) | inactive | inactive | inactive | inactive | inactive | inactive | inactive | inactive | inactive | inactive |  |  |  |  |  |  |  |  |  | 
CCC1(c2ccccc2)C(=O)N(COC)C(=O)N(COC)C1=O | inactive | inactive | inactive | inactive | inactive | inactive | inactive | inactive | inactive | inactive |  |  |  |  |  |  |  |  |  | 
CN1C[C@H](C(=O)N[C@]2(C)O[C@@]3(O)[C@@H]4CCCN4C(=O)[C@H](Cc4ccccc4)N3C2=O)C=C2c3cccc4[nH]cc(c34)C[C@H]21 | 1 µM (active) | 0.562 µM (active) | 3.16 µM (active) | 0.708 µM (active) | 3.55 µM (active) | 3.98 µM (active) | 1.58 µM (active) | 8.49 µM (active) | 13.5 µM (active) | 15.1 µM (active) |  |  |  |  |  |  |  |  |  | 
C[C@]12CCC(=O)C=C1CC[C@@H]1[C@@H]2CC[C@]2(C)C(=O)CC[C@@H]12 | inactive | inactive | inactive | inactive | inactive | inactive | inactive | inactive | inactive | inactive |  |  |  |  |  |  |  |  |  | 
CN1C(=O)CCS(=O)(=O)C1c1ccc(Cl)cc1 (stereo not given) | inactive | inactive | inactive | inactive | inactive | inactive | inactive | inactive | inactive | inactive |  |  |  |  |  |  |  |  |  | 
O=C(Nc1ccc(Br)cc1)c1cc(Br)cc(Br)c1O | inactive | inactive | inactive | inactive | inactive | inactive | inactive | inactive | inactive | inactive |  |  |  |  |  |  |  |  |  | 
O=C1OC(c2ccc(O)c(S(=O)(=O)O)c2)(c2ccc(O)c(S(=O)(=O)O)c2)c2c(Br)c(Br)c(Br)c(Br)c21 | inactive | inactive | inactive | inactive | inactive | inactive | inactive | inactive | inactive | inactive |  |  |  |  |  |  |  |  |  | 
C[C@](O)(CS(=O)(=O)c1ccc(F)cc1)C(=O)Nc1ccc(C#N)c(C(F)(F)F)c1 | inactive | inactive | inactive | inactive | inactive | inactive | inactive | inactive | inactive | inactive |  |  |  |  |  |  |  |  |  | 
Clc1cccc(SC2CCNCC2)n1 | inactive | inactive | inactive | inactive | inactive | inactive | inactive | inactive | inactive | inactive |  |  |  |  |  |  |  |  |  | 
Nc1ccc([As](=O)(O)O)cc1 | inactive | inactive | inactive | inactive | inactive | inactive | inactive | inactive | inactive | inactive |  |  |  |  |  |  |  |  |  | 
NNc1ccccc1 | inactive | inactive | inactive | inactive | inactive | inactive | inactive | inactive | inactive | inactive |  |  |  |  |  |  |  |  |  | 
CN1C(=O)COc2c(C(=O)NC3CN4CCC3CC4)cc(Cl)cc21 (stereo not given) | inactive | inactive | inactive | inactive | inactive | inactive | inactive | inactive | inactive | inactive |  |  |  |  |  |  |  |  |  | 
O=C1Nc2ccc(Cl)cc2C(c2ccccc2)=NC1O (stereo not given) | inactive | inactive | inactive | inactive | inactive | inactive | inactive | inactive | inactive | inactive |  |  |  |  |  |  |  |  |  | 
CC(C)=CC1C(C(=O)OCN2C(=O)C3=C(CCCC3)C2=O)C1(C)C (stereo not given) | inactive | inactive | inactive | inactive | inactive | inactive | inactive | inactive | inactive | inactive |  |  |  |  |  |  |  |  |  | 
CCOC(=O)CC(SP(=S)(OC)OC)C(=O)OCC (stereo not given) | inactive | inactive | inactive | inactive | inactive | inactive | inactive | inactive | inactive | inactive |  |  |  |  |  |  |  |  |  | 
c1ccc2c(c1)sc1ccccc12 | inactive | inactive | inactive | inactive | inactive | inactive | inactive | inactive | inactive | inactive |  |  |  |  |  |  |  |  |  | 
CCCC(C)(COC(N)=O)COC(N)=O | inactive | inactive | inactive | inactive | inactive | inactive | inactive | inactive | inactive | inactive |  |  |  |  |  |  |  |  |  | 
COc1c2c(cc3c1OCO3)CCN(C)C2 | inactive | inactive | inactive | inactive | inactive | inactive | inactive | inactive | inactive | inactive |  |  |  |  |  |  |  |  |  | 
CCCCC/C=C\C/C=C\C/C=C\C/C=C\CCCC(=O)NCC(=O)O |  |  |  |  |  |  |  |  |  |  | -5.7% [at 2.67 µM] | -10.8% [at 2.67 µM] | -4.38% [at 2.67 µM] | -8.06% [at 2.67 µM] | -0.778% [at 2.67 µM] | 13.1% [at 2.67 µM] | 8.29% [at 2.67 µM] | -0.958% [at 2.67 µM] | 0.793% [at 2.67 µM] | 1.43% [at 2.67 µM]
O=c1[nH]oc2c1CCNC2 | inactive | inactive | inactive | inactive | inactive | inactive | inactive | inactive | inactive | inactive |  |  |  |  |  |  |  |  |  | 
Oc1ccc(Cl)cc1 | inactive | inactive | inactive | inactive | inactive | inactive | inactive | inactive | inactive | inactive |  |  |  |  |  |  |  |  |  | 
